# This is one part of the list. Inconclusive results are not listed. The source made the active and inactive calls. Calls follow the shape of the full dose curve.
# Molecular target: Vitamin D3 receptor (Homo sapiens) (UniProt P11473)
# Assay: Vitamin D Receptor Selectivity Assay for Inhibitors of the Interaction of Thyroid Hormone Receptor and Steroid Receptor Coregulator 2
# Settings: VDR LBD/SRC2-3 peptide, fluorescence polarization, 3 h
# From the text: NIH Molecular Libraries Probe Production Network [MLPCN] NIH Chemical Genomics Center [NCGC] MLPCN Grant: DK058080 Assay Provider: R. Kip Guy, St. Jude Children's Research Hospital NCGC Assay Overview: Thyroid receptor (TR) regulates many homeostatic processes including basal metabolism, cardiovascular function, body weight, and lipid trafficking. TR modulators are potential therapeutics for obesity and hyperlipidemias but current thyroid analogs have undesirable side effects, particularly cardiac stimulation. This secondary assay characterized compounds identified in the qHTS for Inhibitors of the Interaction of Thyroid Hormone Receptor and Steroid Receptor Coregulator 2 (PubChem AID 1485) for selectivity against the vitamin D receptor (VDR). […] Small molecule inhibitors that block the interaction of VDR and SRC2-3 are detected by a decrease in fluorescence polarization. […] Quantification of the vitamin D receptor-coregulator interaction. […]
# NCGC Assay Protocol Summary: Twenty uL/well 1 uM VDR and 5 nM Alexa Fluor 647 SRC2-3 peptide in buffer (25 mM PIPES, pH 6.75, 50 mM NaCl, 0.01% NP-40, 6 uM LG190178, and 4% DMSO) was dispensed into black solid 384-well plates (Costar 3710) using a Biomek FX (Beckman Coulter) liquid handling system. […] The plates were read by an Envision (Perkin Elmer) to detect fluorescence polarization of Alexa Fluor 647 (620 nm excitation and 688 nm emission).
# Sequence of Vitamin D3 receptor (Homo sapiens) (P11473 whole entry, looked up): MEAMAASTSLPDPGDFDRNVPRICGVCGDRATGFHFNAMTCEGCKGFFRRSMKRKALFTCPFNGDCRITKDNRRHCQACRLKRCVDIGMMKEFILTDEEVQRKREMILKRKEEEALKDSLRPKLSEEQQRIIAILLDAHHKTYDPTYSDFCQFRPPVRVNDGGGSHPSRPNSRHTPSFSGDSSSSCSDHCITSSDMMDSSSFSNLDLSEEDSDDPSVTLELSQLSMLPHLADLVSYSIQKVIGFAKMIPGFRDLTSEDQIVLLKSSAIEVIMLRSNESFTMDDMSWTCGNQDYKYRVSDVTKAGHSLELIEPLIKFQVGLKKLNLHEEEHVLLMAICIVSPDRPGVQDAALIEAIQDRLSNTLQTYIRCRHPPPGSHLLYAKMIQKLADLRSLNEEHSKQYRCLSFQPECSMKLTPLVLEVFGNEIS
row,Structure (SMILES),outcome
1,O=C(COC(=O)c1cccc([N+](=O)[O-])c1)NC1C2CC3CC(C2)CC1C3 (stereo unspecified),inactive
